Shown are actives, neighbours in structure and some others; about 27% of the full set was active somewhere.
CYP2C9 activ: increases human cytochrome P450 2C9 activity; recombinant CYP2C9, luciferin-H conversion, luminescence; hits give high values; factor 1 = untreated enzyme, 0 = blocked; activation factor at 5 µM; actives 1.4% (n = 96,000); AID 1024;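 active = activation factor of 2 or more for CYP2C9 at a 5 µM dose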;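 also: 0 = sulfaphenazole-blocked wells and 1 = vehicle-only wells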
CYP2C9 inhib: inhibitors of human CYP2C9. P11712. CYP2C9 Supersomes, luciferin-H conversion, luminescence. inhibition, % at 5 µM. actives 20% (n = 96,000). AID 777;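 active = blocking of liver enzyme CYP2C9 beyond about 50% at 5 µM, limit read from the data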
sEH activator: activators of human soluble epoxide hydrolase; P34913; purified human sEH enzymatic activity, activator screen; activation, % at 2 µM; actives 0.04% (n = 91,000); AID 717; in the data active = activation above about 37%
CYP2C19 activ: increases human CYP2C19 enzyme activity | activation factor at 5 µM | AID 1025 | recombinant CYP2C19, luciferin-H EGE luminescence; hits give high values; 0 = fully inhibited enzyme, 1 = untreated enzyme | 96,000 tested, under 10 active;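 active = activation factor of at least 2 at 5 µM in the primary screen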;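 also: 0 = wells with 2.5 mM tranylcypromine and 1 = vehicle-only wells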
CYP2C19 inh: human CYP2C19 inhibition | P33261 | CYP2C19 Supersomes, luciferin-H EGE luminescence, 30 min | inhibition, % at 5 µM | actives 21% (n = 96,000) | AID 778;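 active = CYP2C19 inhibition above a set limit at 5 µM in the primary screen, cut at about 50% in these data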;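 also: plate controls were negative control wells for no effect and 2.5 mM tranylcypromine positive control for full effect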
sEH inh: soluble epoxide hydrolase (human) inhibition; recombinant human sEH enzymatic activity assay; AID 707; inhibition, % at 2 µM; actives 0.34% (n = 91,000); in the data active = inhibition above about 80%
Numbers without * were called inactive; / = no result given.

SMILES | CYP2C9 activ | CYP2C9 inhib | sEH activator | CYP2C19 activ | CYP2C19 inh | sEH inh
CC1CCCC(C)N1C(=O)COc1ccc(-c2nnco2)cc1 (centres undefined) | 1 | 3 | -2 | 1 | 2 | 2
CSC1=NCCN1C(=O)c1ccc(S(=O)(=O)N(C)C)cc1 | 0.9 | 6 | -9 | 0.8 | 15 | 10
COCCn1c(SCCCC(=O)c2ccc(Br)cc2)nnc1-c1ccncc1 | 0.2 | 85* | -12 | 0.1 | 94* | 10
COc1ccc(CCNC(=O)C(=O)NCc2ccc(C(C)C)cc2)cc1OC | 0.9 | 11 | -2 | 0.7 | 30 | 3
COc1cc(Cl)cc(C2NC(=O)NC(C)=C2C(C)=O)c1OCC(=O)O (centres undefined) | 0.9 | 7 | 5 | 1.1 | -14 | -9
Cc1noc(NS(=O)(=O)c2ccc(NC(=O)CSc3nc4ccccc4s3)cc2)c1C | 1.1 | -14 | -4 | 1.2 | -20 | -1
Cc1ccc(F)c(NC=C2C(=O)OC(C)(C)OC2=O)c1 | 1.1 | -8 | / | 0.9 | 9 | /
CCOC(=O)N1CCN(c2c(Nc3ccc4c(c3)OCCO4)c(=O)c2=O)CC1 | 2* | -103 | -10 | 0.9 | 11 | 10
CCN(CC)S(=O)(=O)c1cccc(-c2nnc(SCCCC(=O)c3ccccc3)o2)c1 | 0.4 | 64* | -20 | 0.2 | 76* | 23
CCCn1c(N)c(C(=O)COC(=O)c2c(C)noc2C)c(=O)n(C)c1=O | 0.5 | 51* | 8 | 0.9 | 14 | -11
COc1ccc(C2C(C#N)=C(N)OC3=C2C(=O)CC(C)(C)C3)c(OC)c1OC (centres undefined) | 0.3 | 71* | / | 0.6 | 40 | /
O=C(Nc1cccnc1)c1ccc(Oc2ccccc2)cc1 | 0.1 | 89* | -3 | 0.6 | 36 | 1
Cc1cccc(OCC(=O)Nc2ccc(S(=O)(=O)N3CCCC3)cc2)c1 | 0.5 | 47 | -26 | 0.8 | 21 | 25
